PLK1 PBD block: inhibitors of human PLK1 polo-box domain binding. 2.8% of 360,000 active. P53350. AID 720504. Plk1 PBD binding of FITC phosphopeptide, fluorescence polarization. Potency, µM, for the others: max response, negative = inhibition, actives largely listed as inhibitors; also: series mostly up to about 57 µM; nearly all actives have a fitted effect of over 65% in size
DT40 TDP1 no CPT: qHTS for Inhibitors of human tyrosyl-DNA phosphodiesterase 1 (TDP1): qHTS in cells in absence of CPT; AID 686978, 2013; DT40 Tdp1-/- hTDP1 cells, no CPT, ATP luminescence, 48 h; 15% of 420,000 active; Potency, µM (titrated, usually from 46.2 µM), for inactives: at the highest dose activity change, negative = growth inhibition, most hits filed as inhibitors; also: nearly all actives have a fitted effect of over 55% in size
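Growth kinetics read by CellTiter-Glo luminescence after ≥48 hr at 37 °C. Cells: DT40 Tdp1-/- stably carrying human TDP1, 400 per well, compound exposure in the absence of CPT (DMSO vehicle).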
TDP1 inh: inhibitors of human tyrosyl-DNA phosphodiesterase TDP1; Q9NUW8; recombinant TDP1, AlphaScreen DNA substrate cleavage; Potency, µM (highest dose often 130 µM), for inactives: top-dose activity change, negative = inhibition, hits mostly inhibitors; 0.28% of 350,000 active; also: nearly all actives have a fitted effect of over 40% in size
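Compounds were preincubated with Tdp1 (1 nM final) for 15 min at room temperature before substrate (15 nM final) started a 5 min reaction; beads (10 ug/ml final) were then added for 10 min before AlphaScreen detection.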
KAT2A inh: blocks human GCN5L2 histone acetyltransferase; Potency, µM (top dose mostly 58.9 µM), for the others: at the top dose activity change, negative = inhibition, most hits filed as inhibitors; 0.21% of 390,000 active; AID 504327; Q92830; GCN5L2 HAT assay, ThioGlo1 CoA-SH fluorescence
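GCN5L2 (20 nM) in 50mM HEPES pH 7.5, 0.1mM EDTA, 0.01% Tween-20 preincubated 15 min with compounds at room temperature. Reaction started with H3(1-25) 75uM, acetyl-CoA 70uM, ThioGlo1 50uM; CoA-thiol fluorescence (Ex340/Em540) read at 0 and 20 min.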
TDP1 cell CPT: growth inhibition of DT40 Tdp1-/-;hTDP1 cells with camptothecin (screen for TDP1 inhibitors); chicken DT40 Tdp1-/-;hTDP1 cells + 20 nM CPT, ATP luminescence, 48 h; Potency, µM (titrated, usually from 46.2 µM), for inactives: at the highest dose activity change, negative = growth inhibition, usual class: inhibitors; 12% of 420,000 active; also: nearly all actives have a fitted effect of over 55% in size
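Cell growth measured by CellTiter-Glo luminescence after a minimum 48 h, 37 C compound exposure with 20 nM CPT in Tdp1-knockout DT40 cells stably expressing hTDP1, seeded 400/well; qHTS titration format.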
VDR inhibitor: blocks the human vitamin D receptor | 0.93% of 400,000 active | VDR-SRC2-3 peptide fluorescence polarization, 2 h | Potency, µM, for inactives: max response, negative = inhibition, actives largely listed as inhibitors | AID 504847 | P11473
Target sequence (P11473 whole entry, looked up): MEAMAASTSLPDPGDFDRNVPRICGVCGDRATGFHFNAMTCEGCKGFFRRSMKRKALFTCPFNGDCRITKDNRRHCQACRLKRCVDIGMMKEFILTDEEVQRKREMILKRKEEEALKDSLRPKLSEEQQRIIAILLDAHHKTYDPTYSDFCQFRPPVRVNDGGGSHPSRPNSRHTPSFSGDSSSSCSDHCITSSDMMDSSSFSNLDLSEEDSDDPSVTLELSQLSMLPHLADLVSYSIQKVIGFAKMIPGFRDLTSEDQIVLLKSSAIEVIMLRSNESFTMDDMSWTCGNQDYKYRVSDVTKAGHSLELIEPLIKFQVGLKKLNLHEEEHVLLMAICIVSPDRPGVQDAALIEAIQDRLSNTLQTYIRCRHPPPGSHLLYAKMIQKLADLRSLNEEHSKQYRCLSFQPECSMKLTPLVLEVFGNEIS
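The screen uses fluorescence polarization to detect compounds that interfere with recruitment of the SRC2-3 coactivator peptide to VDR; plates are read after 2 h at room temperature.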
* marks the source's active call; other numbers are inactive results; ? = inconclusive; nt = no result shown; ! = repeats disagree; [ ] = dose if it differs, or a comment. Hits are enriched below; roughly 18% of the tested compounds scored in any of these assays. Calls follow the shape of the dose curve; as a rule, active = well fitted curve in the direction sought with a large enough effect; inconclusive = small, poorly fitted or top-dose-only effect, or another doubt; inactive = no such curve, though single readings can be large; an effect the other way counts as inactive or inconclusive. % is scaled to controls: 0 for no effect and ±100 for the full control effect; potency is read from the fitted curve at half-maximal effect.

SMILES | PLK1 PBD block | DT40 TDP1 no CPT | TDP1 inh | KAT2A inh | TDP1 cell CPT | VDR inhibitor
Cc1ccc(N2C(=O)NC(=O)/C(=C/c3ccc(OC(=O)c4cccs4)cc3)C2=O)cc1 | 9.5µM* | -1% | nt | -18% | -1% | ?
COC(=O)C1=C(c2ccc(C(C)=O)cc2)C[C@@H]2CC[C@H]1N2C(=O)N1CCCC1 | -1% | ? | 1% | 3% | ? | -2%
C=CC1CC=CCC1 (stereo not given) | nt | nt | 9% | nt | nt | nt
O=C(Nc1ccon1)c1cccn(Cc2ccccc2)c1=O | nt | ? | 0% | -7% | -11% | 9%
COC(=O)C1=C(c2ccc(OC(F)(F)F)cc2)C[C@@H]2CC[C@H]1N2C(=O)NCCCOC(C)C | -4% | ? | 1% | 1% | ? | -19%
NCc1cccnc1 | nt | -11% | 5% | -6% | 12% | 3%
CCCCCOC(=O)c1ccccc1C(=O)OCCCCC | nt | nt | 6% | nt | nt | nt
CN(CCC(N)CC(=O)NC1C=CC(n2ccc(N)nc2=O)OC1C(=O)O)C(=N)N (stereo not given) | nt | -20% | 10%[56.1 µM] | 10% | ? | 3%
CCCCCCCCCC(=O)O[C@H]1CC[C@H]2[C@@H]3CCC4=CC(=O)CC[C@@H]4[C@H]3CC[C@]12C | nt | 0% | 6% | 1% | 19% | -12%
COc1cccc(CNCCc2ccc3c(c2)OCO3)c1OC | 12% | ? | nt | -7% | -35% | -1%
O=C1NCN(c2ccccc2)C12CCN(C(c1cccc3ccccc13)c1nnnn1C1CCCC1)CC2 (stereo not given) | -17% | 16µM* | nt | nt | ? | nt
CCCNC(=O)N1[C@H]2CC[C@@H]1C(C(=O)OC)=C(c1cc3ccccc3s1)C2 | -4% | nt | nt | nt | 12µM* | 1%
O=C(O)CC1OCC=C2CN3CCC45C6=CC(=O)C(=O)C([N+](=O)[O-])=C6NC4C1C2CC35 (stereo not given) | ? | 11µM* | -1% | -15% | 14µM* | 79µM*
Cc1ccc(-c2cc(-c3ccccc3)cc(-c3ccccc3)[n+]2-c2ccc(C(=O)O)cc2)cc1 | -8% | 3% | -5% | -7% | -3% | 10%
COc1ccc(-n2c(/C=C/c3cccc(F)c3)nc3ccccc3c2=O)cc1Cl | nt | ? | 0% | 12% | 21µM* | 13%
CCN1C(=O)/C(=C\c2ccc([N+](=O)[O-])s2)C(=O)NC1=S | nt | nt | nt | 8.9µM* | nt | nt
Cc1c(P(=S)(c2ccccc2)c2ccccc2)[n+]2ccccc2n1C | -7% | 4.1µM* | 3% | -15% | 5.8µM* | -10%
COc1ccc(OCc2nnc(SCC(=O)NCC3CCCO3)n2N)cc1 (stereo not given) | 17µM* | -11% | 2% | -5% | -10% | ?
CN(C)c1ccc(C=C2C(=O)NC(=S)NC2=O)cc1 | 2.7µM* | 16µM* | nt | nt | 8.2µM* | ?
CC(=Nc1ccc2c(c1)CCC2)c1c(O)n(C)c(=O)n(C)c1=O | -2% | -28% | 5% | 0% | -16% | 18%
c1cc(CN2CCCC3(CCNCC3)C2)ccn1 | nt | ? | nt | -16% | ? | ?
CCN(CC)S(=O)(=O)c1cc(NC(=O)C(C)N2CC=C(c3ccccc3)CC2)ccc1C (stereo not given) | -9% | 6.5µM* | 0% | -6% | 8.2µM* | -16%
COC(=O)C1=C(c2cc3ccccc3o2)C[C@@H]2CC[C@H]1N2C(=O)NCCCOC(C)C | 6% | 12µM* | nt | nt | ? | 9%
O=C(c1ccc(F)cc1)N1CCC(c2nc(-c3ccc(S(=O)(=O)N4CCCC4)cc3)no2)CC1 | nt | 12µM* | -2% | -3% | 21µM* | 8%
OC1(c2ccc(Cl)cc2)CCN(Cc2c[nH]c3ccccc23)CC1 | -13% | 16µM* | 8%[56.1 µM] | 1% | 13µM* | 15%
SMILES | PLK1 PBD block | DT40 TDP1 no CPT | TDP1 inh | KAT2A inh | TDP1 cell CPT | VDR inhibitor
CN(C)CCc1c[nH]c2cccc(OP(=O)(O)O)c12 | nt | 3%[92.5 µM] | nt | nt | 10%[92.5 µM] | nt
COc1ccc(-n2nnnc2C(CCc2ccccc2)N2CCC3(CC2)C(=O)NCN3c2ccccc2)cc1 (stereo not given) | 3% | ? | nt | nt | ? | nt
COc1cc(NC(=O)c2ccco2)ccc1NC(=O)c1ccccc1Cl | 0% | ? | 2% | 2% | 4% | -1%
O=C1NC(=O)N(Cc2ccccc2Cl)C(=O)/C1=C/c1cccs1 | 1.2µM* | 4.6µM* | -1% | -13% | 6.5µM* | ?
Cc1ccc(N)cc1N | -1% | 6% | 2% | -5% | 4% | -18%
CCOc1cc(C=C2C(=O)NC(=O)NC2=O)ccc1OS(=O)(=O)c1ccccc1 | 3.4µM* | ? | 7% | -13% | ? | 79µM*
CC(=O)CC(c1ccccc1)c1c(O)c2cccc(O)c2oc1=O (stereo not given) | nt | nt | 3% | 46% | nt | 3%
Cc1cc(/C=C2\C(=O)NC(=O)N(c3ccc(Cl)cc3)C2=O)c(C)n1-c1sc2c(c1C#N)CCCC2 | 1.2µM* | ? | 5% | 33% | ? | ?
Cc1ccc(NC(=O)CSc2nc(-c3ccco3)cc(C(F)(F)F)n2)c(C)c1 | nt | 1.8µM* | -1% | -5% | 1.5µM* | -9%
CCNc1cc(N2CCN(C)CC2)ccc1[N+](=O)[O-] | 3% | -5% | -3% | -8% | -18% | 1%
O=C(CCCc1ccc(N(CCCl)CCCl)cc1)NCc1ccccc1 | -9% | 0.73µM* | nt | nt | 0.73µM* | nt
CC(=O)CC(c1ccccc1)c1c(O)c2ccccc2oc1=O (stereo not given) | -11% | -13% | 7%[56.1 µM] | 1% | -8% | -14%

Screening data (PubChem BioAssay)
